Only some compounds are listed: those with a hit (about 12% of all), similar ones and a draw of the others.
Sm TGR inh: inhibitors of Schistosoma mansoni thioredoxin glutathione reductase. Q962Y6. purified TGR, DTNB reduction, TNB absorbance 405 nm. Potency, µM (highest dose often 114 µM), actives largely listed as inhibitors. 360,000 compounds, 3% hits; active = well fitted inhibition curve with a large enough effect; inconclusive = small, poorly fitted or top-dose-only effect; inactive = no such curve, though single readings can be large or run the other way; note: nearly all actives have a fitted effect of over 60% in size
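Kinetic colorimetric format: TGR-catalysed, NADPH-driven DTNB reduction monitored via TNB absorbance. Enzyme dispensed at 20 nM; compound exposure 15 min at room temperature before reaction start.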
FMDV inh: blocks foot and mouth disease virus | 410,000 compounds, 1.2% hits | FMDV antiviral cell-based qHTS | AID 1159524 | Potency, µM (series often up to 57.9 µM), most hits filed as inhibitors; calls by dose curve; tested in HEK293T cells; note: read-out not given here; nearly all actives have a fitted effect of over 45% in size
Shiga toxin inh: blocks Shiga toxin action in Vero cells; Vero cells, Shiga toxin protein synthesis inhibition reporter; inhibition, % at 38.7 µM; 290,000 compounds, 9.2% hits; AID 2315; in the data active = inhibition mostly above about 28%, no sharp cut-off; inactive = mostly below about 43%
CHX counter: counter-screen hit for Shiga toxin inhibitors, cycloheximide. cell reporter, cycloheximide protein synthesis inhibition counterscreen. max response, %. 300,000 compounds, 12% hits. AID 2314; in the data active = max response mostly above about 13%, no sharp cut-off; inactive = mostly below about 14%; note: read at 38.3 µM for the half of the compounds with a filed dose
Of the large screens only hits and unclear results are named; the others gave an inactive call.

Cc1cnc(SCC2CCCO2)nc1C1CCCN(Cc2nc(-c3ccccc3)cs2)C1 (stereo unspecified)	none (no result: Sm TGR inh, Shiga toxin inh, CHX counter)
CCOC(=O)N1CCN(C(=O)c2ccc(CS(=O)Cc3ccccc3Cl)o2)CC1 (stereo unspecified)	Sm TGR inh inconclusive
O=C(Nc1ccc(N2CCCCC2)cc1)c1cccnc1Cl	Shiga toxin inh 72.4, CHX counter 33.3
COc1cc(C(c2nnnn2C2CCCC2)N2CCc3ccccc3C2)ccc1O (stereo unspecified)	Sm TGR inh inconclusive
O=c1cc(-c2ccc(F)cc2F)[nH]c2ccccc12	none (no result: FMDV inh)
Cc1ccc(NC(=S)N2CCC(c3ccccc3)C2)c(Cl)c1 (stereo unspecified)	Shiga toxin inh 72.2
O=C1CC(Nc2ccc(N3CCOCC3)cc2)C(=O)N1Cc1ccccc1 (stereo unspecified)	Sm TGR inh 20µM
COc1ccc(NC(=O)CCc2nnc3n(C)c(=O)c4sccc4n23)cc1Cl	none (no result: Shiga toxin inh, CHX counter)
c1ccc2nc(C3=NCCN3)ccc2c1	none (no result: Sm TGR inh, Shiga toxin inh, CHX counter)
CC(=O)Nc1ccccc1C(=O)OCc1ccccc1F	CHX counter 29
Cc1ccccc1Oc1nc2c(C)cccn2c(=O)c1/C=C(\C#N)C(=O)NC1CCS(=O)(=O)C1 (stereo unspecified)	FMDV inh 20µM
Cc1cc(Cl)ccc1NC(=O)CCCn1nc(C)c2c(C)n(-c3ccccc3)nc2c1=O	none (no result: Shiga toxin inh, CHX counter)
CC(C)Cn1c(N)c(C(=O)CCl)c(=O)n(C)c1=O	Sm TGR inh 20µM, FMDV inh inconclusive
CCc1ccc(NC(=O)C2CCN(C(=O)[C@@H]3Cc4ccccc4CN3)CC2)cc1	Shiga toxin inh 59.7, CHX counter 34.3
O=C(Nc1ccc(Cl)cc1)Nn1cnc2ccccc2c1=O	Shiga toxin inh 48, CHX counter 24
CCOC(=O)CN1C(=O)S/C(=C/c2ccco2)C1=O	Sm TGR inh inconclusive, CHX counter 15
COc1ccc(N=Cc2nc(-c3ccccc3)oc2OC(=O)c2ccccc2)cc1	Shiga toxin inh 66.7, CHX counter 59.3
CN(c1ccc(C(=O)Nc2cccnc2)cc1)S(=O)(=O)c1ccccc1	FMDV inh inconclusive
COc1ccc(Cl)cc1C(=O)NNC(=O)c1[nH]c(C)c(C(C)=O)c1C	none (no result: Sm TGR inh, Shiga toxin inh, CHX counter)
O=C1C(Cl)=C(Nc2ccc(O)cc2)C(=O)c2ccccc21	Sm TGR inh 2.24µM, FMDV inh 31.6µM, Shiga toxin inh 47.6, CHX counter 22.7
COc1ccc(-c2nsc(NC(=O)c3cccc(OC)c3)n2)cc1	none (no result: Shiga toxin inh, CHX counter)
Cc1nc2ccc(S(=O)(=O)Nc3cc(-c4nc5cccnc5s4)ccc3C)cc2s1	Shiga toxin inh 85.4, CHX counter 74.9
CC(=O)c1c(C)[nH]c(C(=O)Nc2cccc(C)c2C)c1C	none
CCOC(=O)N1CCN(C(=O)CSCC(=O)Nc2nc(-c3ccc4c(c3)OCO4)cs2)CC1	FMDV inh inconclusive
Cc1nc(SCC(=O)NCc2ccco2)nc(C)c1C	Sm TGR inh 22µM
CC(=O)Nc1cccc(NC(=O)c2c(-c3ccccc3Cl)noc2C)c1	none (no result: FMDV inh)
O=C(CSc1ccc2nnc(-c3ccc(F)cc3)n2n1)NCc1ccco1	Sm TGR inh 44.7µM (no result: FMDV inh)
CN(C)c1ccc(N=Nc2ccccc2C(=O)OCC(=O)Nc2ccccc2C(F)(F)F)cc1	Shiga toxin inh 55.8, CHX counter 37.4
C/C(=N\Nc1nccnc1Cl)c1ccc([N+](=O)[O-])cc1	Shiga toxin inh 66, CHX counter 41
O=C(/C=C/c1ccc(Cl)cc1Cl)NC(=S)Nc1ccccn1	Shiga toxin inh 86, CHX counter 38
Cc1cc(Cl)ccc1OCC(=O)NCC1Cc2cc(-c3cnccn3)ccc2O1 (stereo unspecified)	none (no result: Sm TGR inh, Shiga toxin inh, CHX counter)
Cc1nc(-c2cccc(NC(=O)C3CCCCC3)c2)cs1	Shiga toxin inh 36
Cc1ccc(-c2nnn(CC(=O)N3CCCCC3)n2)o1	Shiga toxin inh 71, CHX counter 18
CN(Cc1ccccc1)C(=O)CSc1nc(-c2ccc(F)cc2)cc(C(F)(F)F)n1	none (no result: Shiga toxin inh, CHX counter)
Cc1cccc(N2CCN(C(=O)c3ccc(CS(=O)Cc4cccc(Cl)c4)o3)CC2)c1C (stereo unspecified)	Sm TGR inh 40µM, FMDV inh inconclusive
Cc1ccc(S(=O)(=O)CC(=O)Nc2nc3c(C)cc(C)cc3s2)cc1	none (no result: Shiga toxin inh, CHX counter)
CC(C)NC(=O)CSc1nnc2sc3ccccc3n12	CHX counter 27
O=c1c(Cl)c(Cl)cnn1Cc1ccc(F)cc1	Sm TGR inh 20µM, FMDV inh 39.8µM
CCCNCc1nnc(-c2ccccc2Cl)o1	none
COc1ccc(C2(C(=O)NCC3Cc4cccc(-c5nc(C)cnc5C)c4O3)CCCC2)cc1 (stereo unspecified)	none (no result: Sm TGR inh, Shiga toxin inh, CHX counter)
Cc1nn(Cc2c(F)c(F)c(F)c(F)c2F)c(C)c1NC(=O)c1ccc(COc2cc(Cl)ccc2Cl)cc1	Shiga toxin inh 109.2, CHX counter 54.4
O=C(CSc1nnc(-c2ccccc2)c(-c2ccccc2)n1)NCc1ccco1	Sm TGR inh 40µM, FMDV inh inconclusive
O=C(N/N=C/c1ccccc1O)C(=O)Nc1ccccn1	Shiga toxin inh 77.2, CHX counter 24.2
Cc1c(C(=O)Oc2ccc(-c3cnc4ccccc4n3)cc2)cccc1[N+](=O)[O-]	Shiga toxin inh 95, CHX counter 37
Cc1ccc(OCCn2c(=O)sc3ccccc32)cc1	Shiga toxin inh 60.5, CHX counter 45.0
